Drawing on PubChem BioAssay (EPA / NIEHS), this text covers outcome and AC50 for 35 compounds.

Several values for one entry are separate records, joined by “and”; a condition that tells them apart may be missing. Identical values can stand only once. Some structures have more than one record in an assay (separate samples or runs), and their calls can disagree. Activity calls are given as the source filed them. How the source made its calls: active means hit-call score of the fitted dose curve at least 0.9, where 1 is the maximum; inactive means score below 0.9.

Chain of Aryl hydrocarbon receptor (Homo sapiens) (P35869 whole entry, looked up): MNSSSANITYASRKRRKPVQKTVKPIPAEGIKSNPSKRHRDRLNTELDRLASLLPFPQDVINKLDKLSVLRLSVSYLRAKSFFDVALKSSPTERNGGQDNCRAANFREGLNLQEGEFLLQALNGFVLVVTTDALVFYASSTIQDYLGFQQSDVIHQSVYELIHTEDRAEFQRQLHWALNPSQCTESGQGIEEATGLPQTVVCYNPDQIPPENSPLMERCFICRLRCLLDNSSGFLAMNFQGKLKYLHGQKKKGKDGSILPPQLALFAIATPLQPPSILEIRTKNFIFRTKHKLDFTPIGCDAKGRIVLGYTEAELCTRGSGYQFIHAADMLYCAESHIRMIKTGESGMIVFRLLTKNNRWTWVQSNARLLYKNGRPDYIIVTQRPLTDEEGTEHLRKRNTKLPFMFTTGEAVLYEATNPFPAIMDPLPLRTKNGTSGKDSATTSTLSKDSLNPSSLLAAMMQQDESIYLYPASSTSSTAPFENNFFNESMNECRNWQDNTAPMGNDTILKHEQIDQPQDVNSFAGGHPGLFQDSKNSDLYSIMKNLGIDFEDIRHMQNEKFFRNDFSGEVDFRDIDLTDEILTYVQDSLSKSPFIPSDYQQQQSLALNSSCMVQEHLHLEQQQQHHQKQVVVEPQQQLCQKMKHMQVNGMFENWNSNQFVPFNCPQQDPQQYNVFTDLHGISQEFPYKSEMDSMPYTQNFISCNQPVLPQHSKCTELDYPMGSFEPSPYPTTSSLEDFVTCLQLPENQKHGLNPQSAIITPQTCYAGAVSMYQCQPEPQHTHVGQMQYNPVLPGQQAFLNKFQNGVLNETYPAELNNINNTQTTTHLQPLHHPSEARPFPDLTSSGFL

The assay deals with Aryl hydrocarbon receptor (Homo sapiens) (UniProt P35869). Nature of the assay: ATG_Ahr_CIS: Attagene CIS-FACTORIAL HepG2 Assay for human Aryl Hydrocarbon Receptor (Ahr) (AID 2282930). Conditions: HepG2 AhR cis-factorial reporter transcription; actives raise or lower the signal. How it is done:
ATG_CIS is a cell-based, multiplexed-readout assay that uses HepG2, a human liver cell line, with measurements taken at 24 hours after chemical dosing in a 24-well plate.ATG_Ahr_CIS is one of 52 assay component(s) measured or calculated from the ATG_CIS assay. It is designed to make measurements of mRNA induction, a form of inducible reporter, as detected with fluorescence intensity signals by Reverse transcription polymerase chain reaction (RT-PCR) and Capillary electrophoresis technology.Data from the assay component ATG_Ahr_CIS was analyzed into 1 assay endpoint. This assay endpoint, ATG_Ahr_CIS, was analyzed with bidirectional fitting relative to DMSO as the negative control and baseline of activity. Using a type of inducible reporter, measures of mRNA for gain or loss-of-signal activity can be used to understand the reporter gene at the transcription factor-level as they relate to the gene AHR. Furthermore, this assay endpoint can be referred to as a primary readout, because this assay has produced multiple assay endpoints where this one serves a reporter gene function. To generalize the intended target to other relatable targets, this assay endpoint is annotated to the dna binding intended target family, where the subfamily is basic helix-loop-helix protein.
Human liver HepG2 cells are transiently transfected with multiple reporter transcription units (MRTUs) in 6-well plates using FuGene 6 reagent (Roche; 3 ml FuGene/1 mg DNA). The MRTU constructs are regulated by a cis-regulating element (promoter). […] A major difference between the CIS and TRANS system is that in CIS activities of endogenous TFs are measured, whereas the TRANS assay evaluates changes in activities of exogenous, chimeric NR-Gal4 proteins. […] At the end of 24 hour incubation, total RNA was isolated using TriZol reagent (Invitrogen). The isolated RNA is then reverse-transcribed using oligo(dT) primer and Mo-MLV reverse transcriptase (Invitrogen) with DNAse I (Ambion) treatment for 30 min. The one-tenth of the produced cDNA was amplified by PCR using Taq DNA polymerase (Invitrogen) and two reporter sequence-specific primers. The PCR products were fluorescently labeled by primer extension with 6-arboxyfluorescein (6-FAM) 5'-labeled reporter sequence-specific primer (2 min at 95 C, 20 s at 68 C and 10 min at 72 C) and these products were digested with 5U of HpaI (New England Biolabs) for 2h at 37 C. […] The raw capillary electrophoresis data was processed using Attagraph software (Attagene).
As for `S=C([S-])NCCNC(=S)[S-].[Mn+2]`, the outcome was inactive.

`CCOC(=O)COc1cc(-n2ncc(C(F)(F)F)c(C)c2=O)c(F)cc1Cl`: the compound was classed as inactive.

As for `O=C(c1ccc(O)cc1O)c1ccc(O)cc1O`, the compound was classed as inactive.

Usually AC50 stands for the concentration at which the activity in the assay is half-maximal. For `CC(C)(c1ccc(O)cc1)c1ccc(O)cc1`, the AC50 was 26.9 µM (active) and 49.5 µM (active) and 23.6 µM (active); the result was inactive.

For `COC(=O)c1c(Cl)nn(C)c1S(=O)(=O)NC(=O)Nc1nc(OC)cc(OC)n1`, the compound was called inactive.

For `CC(C)CCCCCCc1ccc(O)cc1`, the result was inactive and the AC50 is 21 µM (active).

For the compound `COC(=O)c1ccc(CNS(C)(=O)=O)cc1S(=O)(=O)NC(=O)Nc1nc(OC)cc(OC)n1`, the compound was classed as inactive.

On to `C[C@]12CC[C@@H]3c4ccc(O)cc4C[C@@H](CCCCCCCCCS(=O)CCCC(F)(F)C(F)(F)F)[C@H]3[C@@H]1CC[C@@H]2O` (stereo not given in full), for which the result was inactive.

On to `COC(=O)c1ccc(I)cc1S(=O)(=O)NC(=O)Nc1nc(C)nc(OC)n1`, for which the call was inactive.

Regarding `O=C(c1ccccc1)C1CCCCC1`, the AC50 was 17.2 µM (active) and the call was inactive.

Take `O=C(O)c1ccccc1`: the compound was called inactive.

With `CCOC(=O)NCCOc1ccc(Oc2ccccc2)cc1`, the call was inactive.

As to `S=C(S)NCCNC(=S)S.[Mn+2].[S-]C([S-])=NCCN=C([S-])[S-].[Zn+2]`, the compound was called inactive and the AC50 was 20.7 µM (active) [middle of 4 runs].

Regarding `c1ccc(Nc2ccccc2)cc1`, the result was inactive.

Consider `CCCCOC(=O)C(C)Oc1ccc(Oc2ccc(C(F)(F)F)cn2)cc1` (stereo not given), for which the outcome was inactive.

Take `C[C@]12C[C@H](O)[C@H]3[C@@H](CCC4=CC(=O)CC[C@@]43C)[C@@H]1CC[C@@H]2C(=O)CO`: the outcome was inactive.

As for `COCCO`, the outcome was inactive.

Consider `CCC(C)OC(=O)N1CCCCC1CCO` (stereo not given), for which the call was inactive.

In the case of `COC(=O)CSc1cc(N=c2sc(=O)n3n2CCCC3)c(F)cc1Cl`, the compound was called inactive.

For `COc1nc(C)nc(NC(=O)NS(=O)(=O)c2ccccc2OCCCl)n1`, the compound was classed as inactive.

As for `CCC(O)=C1C(=O)CC(C(=O)O)CC1=O` (stereo not given), the outcome was inactive.

As to `CCCCOC(=O)[C@@H](C)Oc1ccc(Oc2ccc(C(F)(F)F)cn2)cc1`, the outcome was inactive.

As to `COC(=O)c1ccccc1S(=O)(=O)NC(=O)Nc1nc(OC(F)F)cc(OC(F)F)n1`, the compound was called inactive.

As for `CCOC(=O)C(C)Oc1ccc(Oc2cnc3cc(Cl)ccc3n2)cc1` (stereo not given), the outcome was inactive.

Consider `CCCCC(CC)CN1C(=O)C2C3C=CC(C3)C2C1=O` (stereo not given), for which the call was inactive.

Regarding `CSC(=O)c1cccc2nnsc12`, the result was inactive.

Regarding `CCOC(=O)C(C)Oc1ccc(Oc2nc3ccc(Cl)cc3o2)cc1` (stereo not given), the outcome was inactive.

With `N#CSCSc1nc2ccccc2s1`, the compound was called inactive.

For the compound `C=CCOC(Cn1ccnc1)c1ccc(Cl)cc1Cl` (stereo not given), the compound was classed as inactive.

For the compound `CC(=O)[C@H]1CC[C@H]2[C@@H]3CCC4=CC(=O)CC[C@]4(C)[C@H]3CC[C@]12C`, the AC50 is 100 µM (active) and the call was inactive.

As for `COC(=O)c1cccc(C)c1S(=O)(=O)NC(=O)Nc1nc(OCC(F)(F)F)nc(N(C)C)n1`, the compound was classed as inactive.

`Cc1nn(C)c(Oc2ccccc2)c1C=NOCc1ccc(C(=O)OC(C)(C)C)cc1`: the call was inactive.

On to `CCCOC(=O)NCCCN(C)C`, for which the call was inactive.

In the case of `CCCN(CCC)c1c([N+](=O)[O-])cc(C(F)(F)F)c(N)c1[N+](=O)[O-]`, the AC50 was 28.9 µM (active).

`O=C(O)C1(C(=O)Nc2ccc(Cl)cc2Cl)CC1`: the call was inactive.
